Screening data as filed in PubChem BioAssay.
The list is not random: actives were taken first. Their share in the collection is about 3%.
TRPM1 prom inh – inhibitors of MITF-driven TRPM1 promoter in melanoma cells; SK-MEL-5 TRPM1 promoter luciferase, 24 h; inhibition, % at 12.5 µM; 330,000 compounds, 0.83% hits;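 active = mean inhibition across replicates of 60% or more, whatever share of single replicates reaches that level; inconclusive = some that reach 60%, reason not given; inactive = mean inhibition across replicates below 60%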
EBV LMP1 NFkB – Epstein-Barr LMP1 NF-kappaB reporter inhibition; inhibition, % at 12.5 µM; 350,000 compounds, 0.69% hits; AID 504558; LMP1-induced NF-kappaB luciferase reporter cells, luminescence; in the data active = inhibition above about 41%; inconclusive = no clear call, values can overlap the other calls;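 note: 0% = neutral control wells and 100% = reference inhibitor control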
MITF act – increases MITF-driven TRPM1 promoter luciferase signal; SK-MEL-5 TRPM1-promoter luciferase, 24 h; % of positive control, neutral wells = 0; activation, % at 12.5 µM; 300,000 compounds, 0.75% hits;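 active = mean activation of at least 80% with every replicate also reaching 80%; inconclusive = mean reaches 80% but some replicate falls short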;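 note: 0% = neutral control wells and 100% = parthenolide positive control wells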
TWEAK-Fn14 inh – TWEAK-Fn14 signaling inhibition | TWEAK-stimulated Fn14 reporter cells, luciferase luminescence, 8 h | AID 1159606 | inhibition, % at 10 µM | 360,000 compounds, 2% hits; in the data active = inhibition above about 50%
LGR2 inh – blocks bursicon-induced cAMP signaling via Drosophila LGR2; HEK293 LGR2, CRE-luciferase, bursicon-stimulated, 4 h; inhibition, % at 9.99 µM; 380,000 compounds, 0.35% hits; AID 720647;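 active = drop in luminescence signal, shown as inhibition above about 50% in the replicate tests, limit read from the data, passing the limit was not always enough; inconclusive = probably only some replicates passing the limit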;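 note: agonist challenge used bursicon conditioned medium at about half maximal strength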
TROY NFkB inh – TROY signaling inhibition; Q293 LMP1-TROYcd NF-kB luciferase reporter, 4 h; inhibition, % at 10 µM; 360,000 compounds, 0.98% hits; AID 1347056;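 active = compounds whose plate-normalised and pattern-corrected inhibition of the luciferase reporter signal at the single screening dose is 50% or more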
An asterisk follows results filed as active; ? = inconclusive; · = no result shown; ! = a repeat was not active.

SMILES	TRPM1 prom inh	EBV LMP1 NFkB	MITF act	TWEAK-Fn14 inh	LGR2 inh	TROY NFkB inh
CC1=NNC(=O)/C1=C\c1cn(-c2ccccc2)nc1-c1cccs1	98*	10	-97	109*	59*	88*
O=C(/C=C/c1ccc(Cl)cc1Cl)N1CCN(c2ccc([N+](=O)[O-])c(N3CCOCC3)c2)CC1	12	8	-11	31	-1	20
Cc1cccc(NC(=O)Nc2ccc3c(c2)N(C)C(=O)CS3)n1	-80	-35	91*	2	-18	-24
O=C(Nc1ccc2nc3n(c(=O)c2c1)CCCC3)c1cc([N+](=O)[O-])ccc1F	81*	2	-81	89*	·	80*
COc1ccc(S(=O)(=O)Nc2ccc3c(c2)C(=O)N([C@@H](C)CO)C[C@H](C)[C@H](CN(C)Cc2ccc(C(F)(F)F)cc2)OCCCC[C@H](C)O3)cc1	·	·	·	·	-1	·
C[C@@H]1CCCCO[C@@H](CN(C)CC2CC2)[C@H](C)CN([C@@H](C)CO)C(=O)c2cc(NC(=O)Nc3ccc(F)cc3)ccc2O1	·	·	·	·	-20	·
Cc1cc(C)n(-c2ccc(C(=O)Nc3ccc(C)c(S(=O)(=O)N4CCOCC4)c3)cc2)n1	69*	9	-68	64*	?	64*
CCCN(C)C[C@H]1OCCCC[C@@H](C)Oc2ccc(NS(=O)(=O)c3cn(C)cn3)cc2C(=O)N([C@H](C)CO)C[C@@H]1C	·	·	·	·	27	·
C[C@H](CO)N1C[C@H](C)[C@H](CN(C)CC2CC2)Oc2cc(C3=CCCC3)ccc2S1(=O)=O	·	·	·	·	2	·
CCCNC(=O)Nc1ccc2c(c1)C(=O)N(C)C[C@H](OC)[C@@H](C)CN(Cc1ccncc1)[C@@H](C)CO2	·	·	·	·	5	·
O=C(Cc1ccccc1)O/N=C1\CCCc2ccccc21	11	-4	-10	0	15	1
O=C(CCl)N(C/C=C/c1ccccc1)c1ccc2c(c1)OCCO2	4	-10	-8	60*	-31	23
Cc1nc(SCC(=O)c2cccc([N+](=O)[O-])c2)n[nH]1	5	55*	-5	-44	·	-11
Cc1ccnc(SCC(=O)c2cccc([N+](=O)[O-])c2)n1	-13	-6	15	-8	-3	-18
O=C(Nc1cc(C(F)(F)F)ccc1N1CCOCC1)c1cccc(F)c1	-1	3	3	-1	·	-1
CC(C)(C)Nc1ncnc2sc(-c3ccccc3)cc12	13	23	-10	71*	0	50
Cc1ccccc1CN1CCN(C/C=C/c2ccccc2)CC1	-7	10	10	58*	·	12
CC(=O)N1/C(=C/c2ccc(N(C)C)cc2)C(=O)c2ccccc21	33	28	-26	86*	75*	66*
CC(C)NC(=O)N(C)C[C@H]1Oc2cc(C#CC3CC3)ccc2S(=O)(=O)N([C@@H](C)CO)C[C@H]1C	·	·	·	·	-8	·
COc1ccc(-c2noc(-c3ccc4c(c3)OCO4)n2)cc1	-81	-13	87*	29	·	-26
O=C(CC(Nc1cccc(Cl)c1Cl)C(=O)O)c1ccccc1 (centres undefined)	2	-6	-1	-9	-27	21
O=C(Nc1cccc(O)c1)c1cccc(S(=O)(=O)Nc2cccc(O)c2)c1	3	49*	1	-5	-6	9
O=C(C[C@@H]1CC[C@H](NC(=O)c2ccccc2)[C@H](CO)O1)NCCc1ccncc1	·	·	·	·	-15	·
O=C(N/N=C/c1ccc(OC(=O)c2cccs2)cc1)c1ccccn1	-93	-15	99*	17	-13	-31
CCC(=O)C1CCCN(C(=O)c2ccc(OC3CCN(C(=O)CCOC)CC3)cc2)C1 (centres undefined)	13	-1	-12	88*	2	10
SMILES	TRPM1 prom inh	EBV LMP1 NFkB	MITF act	TWEAK-Fn14 inh	LGR2 inh	TROY NFkB inh
CCOC(=O)c1cc(NC(=O)N(C(C)C)C2CCCCC2)c(C)nc1C	-8	-4	3	-5	4	-4
O=C(NCCc1ccncc1)[C@@H]1[C@@H](CO)[C@@H]2Cn3c(ccc(-c4cccnc4)c3=O)[C@@H]2N1C(=O)C1CC1	·	·	·	·	12	·
C[C@H]1CCCCO[C@@H](CN(C)C(=O)CCC(F)(F)F)[C@@H](C)CN([C@@H](C)CO)C(=O)c2cc(NS(C)(=O)=O)ccc2O1	·	·	·	·	-13	·
Cc1ccc(-c2c[n+](Cc3cccc(Cl)c3)c3n2CCC3)cc1	67*	6	-67	26	·	32
COc1cc(C(=O)NC(=S)N(CCc2ccccc2)CCc2ccccc2)cc(OC)c1OC	17	26	-16	38	16	70*
CN1C(=O)c2cc(NC(=O)c3ccc(F)cc3)ccc2OC[C@@H]2O[C@H](CC(=O)NC3CCC3)CC[C@H]21	·	·	·	·	-17	·
O=C(CSc1nc2ccccc2[nH]1)N1CCCCC1	-103	-18	106*	2	·	-25
COc1ccc(-c2ccc(SC)nn2)cc1	25	38	-26	88*	83*	46
COc1ccc2c3c([nH]c2c1)[C@@H](CO)N(Cc1ccncc1)CC31CCN(C(=O)CN(C)C)CC1	·	·	·	·	2	·
NC(=S)N/N=C\c1c(OCc2ccccc2Cl)ccc2ccccc12	45	17	-43	57*	26	22
Oc1ccccc1N=Nc1ccccc1O	9	67*	-13	-29	-53	-29
COc1ccccc1-c1cc(NC=O)c2ncc(-c3ccc(F)cc3)n2c1	·	·	·	55*	-6	25
C[C@H]1CCCCO[C@@H](CN(C)C(=O)NC2CCCCC2)[C@@H](C)CN([C@@H](C)CO)C(=O)c2cc(NC(=O)c3ccncc3)ccc2O1	·	·	·	·	-1	·
CC(=O)N[C@H]1CC[C@@H](CC(=O)NCc2ccc(Cl)cc2)O[C@@H]1CO	·	·	·	·	-10	·
CCN1CCN(C(=S)c2ccc(-c3ccccc3)cc2)CC1	5	1	-4	69*	-7	5
O=C(Cc1cccs1)N/N=C\c1ccc([N+](=O)[O-])s1	52	-6	-51	4	-7	-9
CCOC(=O)COc1ccc(Br)cc1/C=C\c1[nH]c(=O)[nH]c(=O)c1[N+](=O)[O-]	14	2	-17	74*	·	3
CCS(=O)(=O)Nc1ccc2c(c1)C(=O)N(C)C[C@H](OC)[C@@H](C)CN(C(=O)COC)[C@@H](C)CO2	·	·	·	·	13	·
CCOC(=O)c1ccc(N2C(=O)CC(Sc3nc(C)cc(C)n3)C2=O)cc1 (centres undefined)	2	-4	-4	-15	-3	22
CCC(=O)N(C)C[C@H]1Oc2cc(-c3cccc(F)c3)ccc2S(=O)(=O)N([C@H](C)CO)C[C@H]1C	·	·	·	·	3	·
CCCCCCCCCS(=O)(=O)N/N=C/c1cccc([N+](=O)[O-])c1	6	-4	-3	18	-14	51*
CCCCc1nnc(SCc2ccc(OCC)cc2)n1N	2	-4	3	-5	·	9
